Bioassay records from PubChem BioAssay.
In the library only some 2.8% were active in any assay of this set; here they are far more common.
Pol iota inh = blocks human DNA polymerase iota activity; Pol iota fluorescent replication assay, 10 min; Potency, µM (highest dose often 115 µM), for the others: top-dose activity, negative = inhibition, most hits filed as inhibitors; 390,000 tested, 1% active; AID 588590; also: potency is read from the fitted curve at half-maximal effect
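Fluorescent replication assay read twice, at 0 min and 10 min after adding 50 nM (final) substrate. Enzyme (10 nM) and compounds were first incubated 15 min at room temperature; enzyme-free buffer wells were negative controls.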
POLH inh = DNA polymerase eta (human) inhibition | recombinant Pol eta, fluorescent DNA replication assay | 390,000 tested, 1.2% active | Potency, µM (series often up to 114 µM), for the others: top-dose activity change, negative = inhibition, most hits filed as inhibitors; also: potency is read from the fitted curve at half-maximal effect; % is scaled to controls: 0 for no effect and ±100 for the full control effect
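Fluorescent replication assay: 50 nM final substrate added after a 15 min room-temperature compound preincubation with 10 nM enzyme. Signal taken at 0 min and again at 10 min.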
PI5P4Ka inh = blocks human PI5P4K alpha kinase activity; P48426; PI5P4Kalpha enzyme, ADP-Glo luminescence, 60 min; hits give low values; max response, %; 330,000 tested, 1.2% active; active = max response of -50% or lower; inconclusive = between -30% and -50%; inactive = -30% or higher; also: value at the top dose of about 77 µM; % is scaled to controls: 0 for no effect and ±100 for the full control effect
Target sequence (P48426 whole entry, looked up): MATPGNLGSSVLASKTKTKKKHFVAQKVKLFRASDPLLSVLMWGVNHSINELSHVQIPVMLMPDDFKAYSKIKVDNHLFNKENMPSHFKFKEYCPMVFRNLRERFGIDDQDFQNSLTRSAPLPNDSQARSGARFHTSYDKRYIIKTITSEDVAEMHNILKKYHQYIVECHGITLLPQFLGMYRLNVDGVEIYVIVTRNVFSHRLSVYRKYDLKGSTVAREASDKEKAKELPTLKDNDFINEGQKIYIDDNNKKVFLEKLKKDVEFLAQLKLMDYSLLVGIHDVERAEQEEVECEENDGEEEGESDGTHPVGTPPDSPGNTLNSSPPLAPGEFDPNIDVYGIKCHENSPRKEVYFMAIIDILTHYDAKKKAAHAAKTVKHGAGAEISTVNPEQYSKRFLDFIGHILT
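Luminescence from ADP-Glo served as readout of PI5P4Kalpha activity in a qHTS format. Reaction: enzyme, substrate, compound, ATP at 5 microM final, 60 min at RT.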
WRN inhibitor = inhibitors of human WRN helicase; Q14191; WRN helicase unwinding, fluorescent forked duplex, kinetic; Potency, µM (series often up to 114 µM), without a hit: at the highest dose activity change, negative = inhibition, usual class: inhibitors; 360,000 tested, 0.46% active; AID 651768; also: potency is read from the fitted curve at half-maximal effect; % is scaled to controls: 0 for no effect and ±100 for the full control effect; nearly all actives have a fitted effect of over 55% in size
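Primary qHTS, 1536-well format. 20 nM WRN + compound, 15 min RT; start with 100 nM forked fluorophore/quencher duplex, 2 mM ATP (final); kinetic read ex 525/em 598 nm.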
Pol kappa inh = inhibitors of human DNA polymerase kappa; 400,000 tested, 0.53% active; Potency, µM (top dose mostly 107 µM), for inactives: top-dose activity, negative = inhibition, most hits filed as inhibitors; purified Pol kappa, fluorescent DNA synthesis assay, 10 min; AID 588579; also: potency is read from the fitted curve at half-maximal effect; % is scaled to controls: 0 for no effect and ±100 for the full control effect
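Fluorescent qHTS in 1536-well format: enzyme (10 nM) and compound sat 15 min at room temperature before 50 nM substrate (final) was added. Signal taken at 0 and 10 min; no-enzyme buffer wells were negative controls.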
POLB inh = DNA polymerase beta (human) inhibition; P06746; Pol beta primer extension/strand displacement, fluorescence kinetic; Potency, µM (series often up to 114 µM), for the others: top-dose activity change, negative = inhibition, actives largely listed as inhibitors; 340,000 tested, 1.3% active; AID 485314; also: potency is read from the fitted curve at half-maximal effect; % is scaled to controls: 0 for no effect and ±100 for the full control effect
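10 nM enzyme + cpd, 15 min RT; start with substrate 50 nM final; read 0 min and after 10 min RT. Corrected, normalized data; 4-parameter Hill curve fit.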
* hit, by the source's call; ! = a repeat was not active; [ ] = dose if it differs, or a comment. Unless noted, calls follow the shape of the dose curve; as a rule, active = well fitted curve in the direction sought with a large enough effect; inconclusive = small, poorly fitted or top-dose-only effect, or another doubt; inactive = no such curve, though single readings can be large; an effect the other way counts as inactive or inconclusive.

`O=C1C(=NO)CCc2ccccc21` gave Pol iota inh inconclusive, POLH inh 17.8µM*, PI5P4Ka inh inconclusive, WRN inhibitor inconclusive and Pol kappa inh -22.9%.
For CCN(c1ccccc1)S(=O)(=O)c1ccc(Oc2ccc(-n3ccnc3)cc2)nc1 the results were Pol iota inh 9.1%, POLH inh 4.1%, PI5P4Ka inh 0.4, WRN inhibitor -7.6%, Pol kappa inh -9.9% and POLB inh 39.8µM*.
O=C(NCCCN1CCCCCC1)C(c1ccccc1)C1CCCCC1 (centres undefined) was read as Pol kappa inh 5.8%[19.4 µM].
For CCS(=O)(=O)c1ccc2oc(SCC(=O)NCc3ccccc3)nc2c1 the results were Pol iota inh 3.1%, POLH inh -13.6%, PI5P4Ka inh -9.1, WRN inhibitor 1.6%, Pol kappa inh -3.9% and POLB inh 7.8%.
Screening Cc1nc2ccn(Cc3ccco3)c(=O)c2cc1C(=O)NCc1ccc(Cl)cc1 returned Pol iota inh 6.9%, POLH inh 6.6%, Pol kappa inh 12.7% and POLB inh 3.9%.
Screening CC(=O)Oc1cc2c3c(c1)/C(=C1/SC(=S)NC1=O)C(=O)N3C(C)(C)C=C2C returned Pol iota inh inconclusive, POLH inh 79.4µM*, PI5P4Ka inh -75.8*, WRN inhibitor inconclusive, Pol kappa inh -21.9% and POLB inh inconclusive.
`COc1cccc(NC(=O)CSc2cc(C)c3ccccc3n2)c1` gave Pol iota inh 35.6%, Pol kappa inh 1.4% and POLB inh -1.0%.
Screening CNC(=O)c1nnsc1S(=O)(=O)c1ccc(Cl)cc1 returned Pol iota inh inconclusive, POLH inh 3.7%, PI5P4Ka inh -2.2, WRN inhibitor 7.94µM*, Pol kappa inh -10.9% and POLB inh 0.7%.
O=C(C[n+]1ccc(/C=C/c2c[nH]c3ccccc23)c2ccccc21)c1ccccc1 was read as Pol iota inh -2.2% and Pol kappa inh -8.6%.
`COC(=O)c1c(SCC(=O)Nc2cc(C)cc(C)c2)[nH]c2ccccc2c1=O` gave Pol iota inh -5.8%, POLH inh -23.7%, Pol kappa inh -14.5% and POLB inh inconclusive.
COc1ccc(S(=O)(=O)N(CC(=O)O)c2ccccn2)cc1 was read as Pol iota inh 45.2%, POLH inh -2.0%, PI5P4Ka inh 0.2, WRN inhibitor -3.0%, Pol kappa inh -12.9% and POLB inh 6.9%.
For O=C(NCc1ccco1)/C(=C\c1cccs1)NC(=O)c1cccs1 the results were Pol iota inh 85.4%, POLH inh -11.9%, PI5P4Ka inh -6.5, WRN inhibitor 5.7%, Pol kappa inh 3.5% and POLB inh -9.2%.
Screening COc1ccc2[nH]c3nc(SCc4nnc(-c5ccccc5)o4)nnc3c2c1 returned Pol iota inh 8.4%, POLH inh -32.3%, WRN inhibitor -14.7%, Pol kappa inh -11.9% and POLB inh 22.4µM*.
Screening CC(=O)C(C(C)=O)C(NC(=O)c1cccnc1)(C(F)(F)F)C(F)(F)F returned Pol iota inh -2.4%, POLH inh -8.1%, PI5P4Ka inh -62.9*, WRN inhibitor 89.1µM*, Pol kappa inh -9.0% and POLB inh 2.7%.
For COc1ccc(OC)c(N=Nc2c(O)c3ccccc3[nH]c2=O)c1 the results were Pol iota inh inconclusive, POLH inh 39.8µM*, PI5P4Ka inh -10.5, WRN inhibitor -35.5%[11.6 µM] and Pol kappa inh -25.9%.
For O=C(NNc1nc2ccccc2s1)c1ccc(F)cc1 the results were Pol iota inh 20.8%, POLH inh -2.4%, PI5P4Ka inh 3.8, WRN inhibitor -24.5%, Pol kappa inh 3.6% and POLB inh 57.1%.
Screening O=C(O)CCc1ccc(-c2ccccc2)n1Cc1ccco1 returned Pol iota inh inconclusive, POLH inh 15.8µM*, PI5P4Ka inh inconclusive, WRN inhibitor inconclusive, Pol kappa inh inconclusive and POLB inh -2.3%.
`COc1ccccc1NC(=O)CCn1cnc2ccccc2c1=O` gave Pol iota inh 89.1µM*, Pol kappa inh -4.9%[60.1 µM] and POLB inh inconclusive.
Screening COc1cc(C(O)CO)ccc1O (centres undefined) returned Pol iota inh 8.0%, POLH inh -5.1%, PI5P4Ka inh -5.4, WRN inhibitor 8.9%, Pol kappa inh -13.6%[60.1 µM] and POLB inh 16.3%[57.1 µM].
Screening CCN(CC)c1ccc(NC(=O)C2CCN(c3nnc(-n4cccc4)s3)CC2)c(C)c1 returned Pol iota inh inconclusive, POLH inh 1.6%, Pol kappa inh -9.0% and POLB inh 25.1µM*.
Nc1nc(=S)[nH]c2n[nH]nc12 was read as Pol iota inh 39.8µM* and Pol kappa inh 0.0%.
Screening O=C(C[n+]1cccc2cccc(O)c21)c1ccc2ccccc2c1 returned Pol iota inh 54.1% and Pol kappa inh -16.7%.
Screening CC(C)(C)C1CCC(=NNC(=O)C(=O)NC2CCCCC2)CC1 (centres undefined) returned Pol iota inh 18.6%, POLH inh -12.9%, PI5P4Ka inh 0.4, WRN inhibitor 9.7%, Pol kappa inh -15.0% and POLB inh -1.7%.
For CC(=O)c1cc2c(ccc3ccccc32)oc1=O the results were Pol iota inh 168.2%, POLH inh -11.9%, PI5P4Ka inh 1.4, WRN inhibitor -4.6%, Pol kappa inh -2.8% and POLB inh -0.8%.
For C#CCOCCOCCOCCNc1nc(N2CCN(C(=O)CCCCCCCCCCNC(=O)Cn3cc(CCCCCN)nn3)CC2)nc(N2CCN(C(=O)CCCCCCCCCCNC(=O)[C@H](CO)n3cc(CCCCCN)nn3)CC2)n1 the results were Pol iota inh inconclusive, POLH inh -16.7%, PI5P4Ka inh -58.3*, WRN inhibitor 79.4µM* and Pol kappa inh 2.9%.
For COC(=O)N/N=C/c1cc(OC)c(O)c([N+](=O)[O-])c1 the results were Pol iota inh inconclusive, POLH inh inconclusive, PI5P4Ka inh -21.9, WRN inhibitor inconclusive, Pol kappa inh -31.9% and POLB inh 14.6%.
Screening O=C(c1ccc(COCC(F)(F)F)o1)N1CCCC1 returned Pol iota inh 8.7%, POLH inh -0.5%, PI5P4Ka inh 6.2, WRN inhibitor -0.6%, Pol kappa inh 6.4% and POLB inh 4.2%.
CCCNC(=O)Cn1sc2nc(C)cc(C)c2c1=O was read as Pol iota inh 26.5%, POLH inh -25.6%, PI5P4Ka inh -83.4*, WRN inhibitor -15.2%[11.6 µM], Pol kappa inh 6.1% and POLB inh -0.8%.
`CCCCNS(=O)(=O)c1ccc2nc(SCC(=O)c3ccc(C#N)cc3)[nH]c2c1` gave Pol iota inh -2.1%, POLH inh inconclusive, PI5P4Ka inh -9.8, WRN inhibitor inconclusive, Pol kappa inh 1.4% and POLB inh 39.8µM*.
